Assay outcomes: PubChem BioAssay, National Center for Advancing Translational Sciences (NCATS)
Only some compounds are listed: those with a hit (about 0.81% of all), similar ones and a draw of the others.
TRPML1 inh: human mucolipin-1 channel inhibition | activity change, negative = inhibition, % (test concentration not listed) | TRPML1-inducible cells, Ca2+ dye fluorescence, FDSS; active compounds read low; inhibition of EC80 agonist-evoked calcium signal | 390,000 tested, 0.02% active | AID 624415; in the data active = activity change below about -50%; inconclusive = between about -30% and that limit;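 note: stimulus is agonist 54-4 at its EC80 concentration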
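TRPML1-DL cells, Tet-induced overnight (~16 h, 37 °C) at 1,500 cells/well, were loaded with Ca8 no-wash dye plus quencher for 45-90 min at room temperature. Compounds were pinned during FDSS kinetic reading; agonist 54-4 at EC80 (4 uM final) then added.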
TRHR agonist-1: activates the human TRH receptor; TRHR cells, calcium flux fluo-8, FDSS agonist mode; activation, % at 2 µM; 360,000 tested, 0.18% active; P34981; in the data active = activation above about 30%
Target sequence (P34981 whole entry, looked up): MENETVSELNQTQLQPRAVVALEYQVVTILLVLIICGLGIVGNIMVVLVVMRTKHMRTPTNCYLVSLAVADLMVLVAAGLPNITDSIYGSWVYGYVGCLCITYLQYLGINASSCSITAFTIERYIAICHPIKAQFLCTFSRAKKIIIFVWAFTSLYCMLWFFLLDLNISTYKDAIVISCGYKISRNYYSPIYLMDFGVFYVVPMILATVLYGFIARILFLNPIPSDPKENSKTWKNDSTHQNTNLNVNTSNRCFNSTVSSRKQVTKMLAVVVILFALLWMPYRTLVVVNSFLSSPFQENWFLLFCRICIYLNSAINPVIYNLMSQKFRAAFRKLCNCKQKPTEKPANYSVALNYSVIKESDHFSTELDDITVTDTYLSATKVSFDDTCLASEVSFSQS
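TRHR-expressing cells loaded with fluo-8 calcium dye; 23 nL library compound pin-transferred, kinetic FDSS fluorescence (Ex 480/Em 530) recorded about 180 s for agonist-induced calcium release, before a 10 nM TRH EC20 addition for potentiator mode.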
TRPML1 agonist: activates the human TRPML1 channel; TRPML1-expressing cells, Ca2+ dye fluorescence, FDSS; Q9GZU1; activation, % (no concentration beside the values); AID 624414; 410,000 tested, 0.12% active; in the data active = activation above about 50%; inconclusive = mostly about 30% to 49%
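Tetracycline-induced TRPML1-DL cells are seeded and incubated overnight before loading with a no-wash Ca2+ dye and quencher. Agonist activity is taken from the 110 s fluorescence read following compound pin-transfer on an FDSS, before EC80 54-4 challenge.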
TRHR enhancer-1: TRH receptor (human) allosteric enhancement; P34981; TRHR cells, fluo-8 calcium fluorescence, EC20 TRH enhancement; enhancement, % at 2 µM; 360,000 tested, 0.66% active; in the data active = enhancement above about 30%
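TRHR-expressing cells loaded with fluo-8 calcium dye were read kinetically (ex 480/em 530) during compound addition, then stimulated with an EC20 of TRH (10 nM final). Enhancement of the Gq-mediated intracellular calcium response was scored.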
TRHR enhancer-2: human TRH receptor allosteric enhancement confirmation | shares compounds with TRHR enhancer-1 | TRH receptor cell assay, enhancer confirmation qHTS | activity change, negative = inhibition, % at 46.1 µM | 970 tested, under 10 active | AID 493076;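 note: compound effect scored on response to added TRH at EC20 of 10 nM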
TRHR agonist-2: confirmation of human TRH receptor agonists. Potency, µM (series often up to 46.1 µM), usual class: activators. 970 tested, 8% active. TRHR-expressing cells, agonist activation read-out. shares compounds with TRHR enhancer-1; note: nearly all actives have a fitted effect of over 75% in size
Hits are given with their value; n = inactive; u = inconclusive; x = no result shown. Unless noted, calls come from the whole dose curve; as a rule, active = well fitted curve in the direction sought with a large enough effect; inconclusive = small, poorly fitted or top-dose-only effect, or another doubt; inactive = no such curve, though single readings can be large; an effect the other way counts as inactive or inconclusive.

SMILES	TRPML1 inh	TRHR agonist-1	TRPML1 agonist	TRHR enhancer-1	TRHR enhancer-2	TRHR agonist-2
CC(=O)Nc1ccc(NC(=O)C2CCCN2S(=O)(=O)c2cccc3nsnc23)cc1 (stereo not given)	n	n	n	n	x	x
O=S(=O)(c1cccs1)N1CN(Cc2ccccc2)c2nc3ccccc3nc21	n	n	n	56.0	n	n
CN(Cc1cnn(C)c1)Cc1nc(COc2ccccc2)no1	n	n	n	46	n	n
O=C1c2ccccc2C(O)N1c1ccc(Cl)cc1 (stereo not given)	n	n	n	n	x	x
Cc1ccc(S(=O)(=O)NC(N)=NCCC[C@@H](N)C(=O)Nc2cc(C(F)(F)F)ccc2Cl)cc1	x	n	x	n	x	x
Cc1cc2c(s1)c1cnn(Cc3c(F)cccc3F)c(=O)c1n2C	x	n	x	n	x	x
Cc1oc2cc3oc(=O)c(CC(=O)N[C@@H](C)C(=O)NC(Cc4ccc(Cl)cc4)C(=O)O)c(C)c3cc2c1C (stereo not given in full)	x	n	x	43.7	n	n
COCCn1c(SCC(=O)N2CC(=O)Nc3ccccc32)nc2ccccc21	n	45.0	n	n	n	n
Nc1nc(SCc2c(Cl)cccc2Cl)n[nH]1	n	n	n	45	n	n
O=C(COc1ccc(Cl)cc1)NCc1nnc(SCC(=O)Nc2ccccc2F)o1	n	n	n	44	n	n
Cc1oc(C)c(C(=O)O)c1COc1ccc(C(=O)O)cc1	n	n	n	n	x	x
Nc1ncnc(Nc2ccc(F)c(Cl)c2)n1	n	n	n	45	n	n
COc1ccccc1CNC(=O)COC(=O)Cc1cccs1	n	n	n	42.7	n	n
COc1ccc2cc(CN(Cc3ccco3)C(=S)NCC3CCCO3)c(=O)[nH]c2c1 (stereo not given)	n	n	n	n	x	x
CCCNC(=O)c1nc(C)n(-c2cc(Cl)ccc2Cl)n1	n	n	n	63.7	n	n
CN1CCS/C1=C\C=C1/SC(=S)N(CC(=O)O)C1=O	n	n	n	n	n	20.6µM
CNC(=O)c1sccc1SCc1c(Cl)cccc1Cl	n	n	n	n	x	x
Cc1cccc(C)c1NC(=S)N1CCOCC1	n	n	n	n	x	x
COc1ccccc1C1CC(=O)N(c2cccc(C(F)(F)F)c2)C2=C1C(=O)OC2 (stereo not given)	n	n	n	n	x	x
c1cnc2[nH]ccc2c1	x	x	n	x	x	x
COc1ccccc1CNC(=O)C/C(C)=N/NC(=O)Cc1ccccc1	n	n	n	41.0	n	n
Cc1ccc(OCC(=O)OCCN2C(=O)c3ccccc3C2=O)cc1C	n	n	n	n	x	x
COc1ccc(C(=O)C2CCN(C(=O)c3ccco3)CC2)cc1	n	n	n	48.6	u	n
COc1cc(CNC(C)(C)CO)ccc1OCC(=O)NC(C)(C)C	n	n	n	n	x	x
CC1CCCCN1CCNC(=O)CN1C(=O)COc2ccccc21 (stereo not given)	n	n	n	51.2	n	n
SMILES	TRPML1 inh	TRHR agonist-1	TRPML1 agonist	TRHR enhancer-1	TRHR enhancer-2	TRHR agonist-2
COc1ccc(-c2cc(C(=O)NCCN3CCOCC3)c3cc(C(C)C)ccc3n2)cc1	n	n	n	47	n	n
COc1cccc(CN(C)C(=O)c2ccc(S(=O)(=O)Nc3ccccc3F)cc2)c1OC	n	n	n	48	n	n
CCCCCCc1cc2cc(C(=O)Nc3ccccc3)c(=O)oc2cc1O	n	30.1	n	n	n	n
CN(C[C@H](Cc1ccccc1)N(CCN(CCc1ccccc1)N=O)N=O)N=O	n	n	n	43	n	n
O=C(O)c1cccc(NC(=O)c2ccccc2NC(=O)c2ccccc2F)c1	n	n	n	n	x	x
Cc1cccc(OCC(=O)Nc2ccc(O)c(-c3nc4ccccc4o3)c2)c1	x	x	n	x	x	x
Cc1ccc2cc(COC(=O)C3CCCO3)c(=O)[nH]c2c1 (stereo not given)	u	n	n	45	n	n
Cc1cc(-n2c(SCc3ccccc3F)nc3n[nH]c(C)c3c2=N)ccc1Cl	n	n	n	54.0	n	n
C(=C\c1ccnc2ccccc12)/c1ccc2c(c1)OCO2	x	x	n	x	x	x
Cn1nnnc1Sc1ncnc2scc(-c3ccc4c(=O)ccoc4c3)c12	x	n	x	n	x	x
Fc1ccc(CNc2ncccn2)cc1	n	n	n	41.9	n	n
CN(C)c1ccc(/C=C/c2cnnc3ccccc23)cc1	x	x	n	x	x	x
CC(C)CCNC(=O)CCn1c(=S)oc2ccccc21	n	n	n	53	n	n
CS(=O)(=O)c1ccc2nc(NC(=O)c3ccc(=O)[nH]c3)sc2c1	n	n	n	n	x	x
CCCCn1nnnc1SCC(=O)NNC(=O)C1CCCCC1	n	n	n	41.6	n	n
O=C(O)CCN(CCC(=O)O)c1ccc(/C=C/c2ccnc3ccccc23)cc1	x	x	n	x	x	x
NC(=O)c1ccc[n+]([C@H]2O[C@@H](COP(=O)([O-])OP(=O)(O)OC[C@H]3O[C@@H](n4cnc5c(N)ncnc54)[C@H](O)[C@@H]3O)[C@H](O)[C@@H]2O)c1	n	n	n	n	n	u
COc1cccc(Cn2cnc3c(cnn3C(C)(C)C)c2=O)c1	n	x	n	x	x	x
CC(C)Nc1ncnc2c1cnn2-c1ccc(Cl)cc1	n	n	n	55.4	n	n
C=CCn1c(C)cc(-c2csc(NC(=O)C3=COCCO3)n2)c1C	n	n	n	58.5	n	n
CC(OC(=O)CN1C(=O)C2CC=CCC2C1=O)C(=O)Nc1ccc(F)cc1Cl (stereo not given)	n	n	n	43	n	n
C=CCN1C(=O)/C(=C\C=C2\N(C)c3ccccc3C2(C)C)SC1=S	n	n	n	n	x	x
O=C(O)C1=C[C@@H](c2csc3ccccc23)C[C@@H](OCCCCO)O1	n	n	n	49.0	n	n
COc1ccc(Cl)cc1NC(=S)N1CCN(c2ncccn2)CC1	n	n	n	n	x	x
CCN1/C(=C/C=C/C=C/c2sc3ccccc3[n+]2CC)Sc2ccccc21	x	n	n	n	x	x
SMILES	TRPML1 inh	TRHR agonist-1	TRPML1 agonist	TRHR enhancer-1	TRHR enhancer-2	TRHR agonist-2
Cn1nccc1C(=O)Nc1sc2c(c1C(N)=O)CCCC2	n	32	n	n	n	n
O=C(O)CSC1CC(=O)N(c2ccc(Cl)cc2)C1=O (stereo not given)	n	n	n	n	x	x
COc1cc(OC)c(OC)cc1/C=C/c1nccc2ccccc12	x	x	n	x	x	x
Cc1cc(C)cc(C(=O)C[n+]2cccc(Br)c2)c1	x	x	n	x	x	x
O=C(c1ccc(C(F)(F)F)cc1)C1CCCN(C(=O)CN2CCCC2=O)C1 (stereo not given)	n	n	n	56	n	n
CCCCCn1nc(-c2ccccc2)c2nc3ccccc3nc21	n	n	n	n	n	16µM
O=C(OCC(=O)N1CCN(c2ccccc2)CC1)c1ccc2ccccc2n1	n	n	n	41.1	n	n
O=C(CNC(=O)c1ccco1)Nc1ccc(OC(F)F)cc1	n	n	n	50	n	n
COc1ccc(C(=O)C2CCN(C(=O)c3ccc(C)cc3)CC2)cc1	n	n	n	n	x	x
O=C(Nc1ccccc1)C1CC(=O)n2ncnc2N1 (stereo not given)	n	n	n	n	x	x
